Source: PubChem BioAssay (several laboratories)
MsrA act – bovine methionine sulfoxide reductase A activation; purified bovine MsrA, absorbance read-out; actives 0.3% (n = 360,000); activation, % at 10.6 µM; in the data active = activation above about 7.5%;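 also: 0% = vehicle and 100% = reference activator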
GC-A act – GC-A (human) enzyme activation | P16066 | HEK293 GC-A cells, cGMP TR-FRET, EC30 ANP; 0% at EC30 ANP, 100% saturating ANP | activation, % at 10 µM | actives 0.14% (n = 370,000); in the data active = activation above about 40%
MsrA inh – inhibitors of bovine MsrA. purified bovine MsrA, absorbance read-out. inhibition, % at 15.5 µM. actives 0.75% (n = 360,000). AID 651718; in the data active = inhibition above about 4.5%;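 also: 0% = vehicle wells with enzyme and 100% = reference inhibitor wells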
HTR2A ag – activates the mouse 5-HT2A serotonin receptor. AID 624169. P35363. activation, % at 7.6 µM. CHO-K1 mHTR2A beta-arrestin complementation, luminescence; percent of 30 µM serotonin response. actives 0.66% (n = 360,000);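 active = activation above a run cutoff, the mean activation of all tested compounds plus 3 SD, cut at about 14% in these data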;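 also: 0% = plate median of compound wells and 100% = 30 µM serotonin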
GC-B act – GC-B (human) receptor activation; P20594; activation, % at 10 µM; AID 1920062; actives 0.11% (n = 370,000); HEK293-GC-B cells, CNP EC30, cGMP TR-FRET; 0% at EC30 CNP, 100% saturating CNP;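 active = activation at 10 µM reaching about 35% in either raw or pattern-adjusted values, limit read from the data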
Target sequence (P20594 whole entry, looked up): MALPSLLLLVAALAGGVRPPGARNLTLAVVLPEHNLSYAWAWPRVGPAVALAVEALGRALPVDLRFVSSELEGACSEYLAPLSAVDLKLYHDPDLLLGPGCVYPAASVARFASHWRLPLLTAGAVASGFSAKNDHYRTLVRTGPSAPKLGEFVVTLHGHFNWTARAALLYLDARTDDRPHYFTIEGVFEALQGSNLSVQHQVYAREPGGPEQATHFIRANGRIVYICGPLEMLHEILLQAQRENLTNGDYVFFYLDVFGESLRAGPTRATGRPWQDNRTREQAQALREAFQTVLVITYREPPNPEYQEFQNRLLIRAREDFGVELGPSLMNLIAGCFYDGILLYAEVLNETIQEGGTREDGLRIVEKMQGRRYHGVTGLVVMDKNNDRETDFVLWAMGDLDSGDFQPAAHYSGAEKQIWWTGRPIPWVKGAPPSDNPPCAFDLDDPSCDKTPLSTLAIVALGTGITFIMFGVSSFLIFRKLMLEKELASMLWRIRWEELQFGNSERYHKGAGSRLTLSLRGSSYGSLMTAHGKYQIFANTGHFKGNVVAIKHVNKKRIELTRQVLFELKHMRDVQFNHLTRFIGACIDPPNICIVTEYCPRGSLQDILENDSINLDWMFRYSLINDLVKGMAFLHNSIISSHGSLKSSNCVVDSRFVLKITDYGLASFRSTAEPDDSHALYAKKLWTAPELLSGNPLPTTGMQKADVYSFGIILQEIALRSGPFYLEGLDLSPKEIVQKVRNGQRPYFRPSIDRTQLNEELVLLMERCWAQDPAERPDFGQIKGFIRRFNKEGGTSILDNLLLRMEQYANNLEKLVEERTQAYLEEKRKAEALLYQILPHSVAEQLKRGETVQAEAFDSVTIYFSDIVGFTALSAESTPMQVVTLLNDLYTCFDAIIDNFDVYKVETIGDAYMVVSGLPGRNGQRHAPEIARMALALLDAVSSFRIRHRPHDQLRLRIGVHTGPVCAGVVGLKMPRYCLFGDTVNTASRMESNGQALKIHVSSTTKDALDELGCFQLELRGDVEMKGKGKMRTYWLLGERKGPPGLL
MsrA activ conf – bovine methionine sulfoxide reductase A activation confirmed | activation, % at 10.6 µM | AID 602270 | shares compounds with MsrA act | purified bovine MsrA, absorbance read-out | actives 12% (n = 1,000); in the data active = activation above about 4%;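 also: enzyme coupled to thioredoxin and thioredoxin reductase with NADPH; 0% = vehicle wells and 100% = reference activator wells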
* = called active by the depositor; / = no result shown. This is a sample that favours compounds with a hit; in the whole collection about 1.8% have one here.

SMILES | MsrA act | GC-A act | MsrA inh | HTR2A ag | GC-B act | MsrA activ conf
N#CCC[C@H]1CC[C@]2(CCCN(C(=O)c3ccco3)C2)O1 | / | 3 | / | / | -4 | /
COC(=O)CCCC[C@@H]1O[C@H](CCc2ccccc2)Cc2[nH]c(=S)[nH]c(=O)c21 | -2 | -10 | 0 | -2 | -10 | /
CC(C)C[C@@H]1O[C@H](CCc2ccccc2)Cc2[nH]c(=S)[nH]c(=O)c21 | 10* | -4 | -1 | 0 | -12 | -1
Cn1nnnc1SCC(=O)N1CCCc2ccccc21 | 0 | 3 | 1 | 3 | 1 | /
CN(CCc1ccccn1)C(=O)c1ccc2c(c1)ncn2C1CCCCC1 | / | 0 | / | / | 0 | /
Cn1nnnc1SCC(=O)N1CCc2ccccc21 | 17* | 4 | 0 | 0 | 1 | -3
Oc1c(Br)cc(Br)cc1CNc1ccc(F)cc1 | 8.9* | -1 | 0 | -1 | -4 | -1
Cc1nnc(N/N=C/c2cccc(C(F)(F)F)c2)n1N | 13* | 1 | -1 | 8 | -1 | 1
C[C@H](CO)N1C[C@H](C)[C@@H](CN(C)Cc2ccccc2)OCCCC[C@H](C)Oc2ccc(N(C)C)cc2C1=O | 8.7* | -4 | 0 | -2 | 8 | -3
CC(=O)N1c2ccccc2Sc2ccc3ccccc3c21 | 9.2* | -6 | 1 | -4 | -4 | -3
CN(C(=O)c1ccc(NC(=O)Cc2cccc(NC(=O)C3CCCN(C(=O)C4CC4)C3)c2)cc1)C1CCCC1 (stereo not given) | 8.3* | 2 | -1 | -1 | -4 | -1
CCN(CC)c1ccc(/C=N/NC(=O)c2ccc3nc[nH]c3c2)cc1 | -3 | 0 | 4 | -5 | -3 | /
O=C(N=C1N(Cc2ccccc2)[C@@H](Cc2ccccc2)[C@]2(C=C3CCCCC3n3c(=O)n(-c4ccccc4)c(=O)n32)N1C(=O)OCc1ccccc1)c1ccccc1 (stereo not given in full) | / | 3 | / | / | 4 | /
Cc1cc(C)nc(NS(=O)(=O)c2ccc(NC(=O)c3nn(-c4ccccc4)ccc3=O)cc2)n1 | 14* | 2 | 0 | 1 | -5 | -4
O=C(CC1CCCC1)N[C@@H](Cc1cccnc1)C(=O)N1CCC[C@H]1C(=O)NCCc1ccccc1Cl | / | -1 | 1 | / | 3 | /
CCCCc1nnc(NC(=O)CCS(=O)(=O)c2ccc(C)cc2)s1 | 7.8* | 0 | -2 | -6 | 0 | 2
CCCC(=O)NC1=C(Cl)C(=O)c2ccccc2C1=O | 9.2* | 6 | 1 | -4 | -11 | 1
CN(C(=O)c1ccc(NC(=O)Cc2cccc(NC(=O)C3CCCN(C(=O)C4CCCCC4)C3)c2)cc1)C1CCCC1 (stereo not given) | -2 | 0 | -1 | 1 | -1 | /
O=C(NCc1ccco1)c1cc2cc3ccc(Cl)cc3nc2o1 | -3 | 15 | 0 | 3 | 11 | /
CN(C)CCNC(=O)c1cccc(-c2cnc3c(NC=O)cc(-c4cc(F)c(F)c(F)c4)cn23)c1 | 8.0* | -11 | 0 | -9 | 8 | -1
CC(C)(C)OC(=O)NCc1cc(F)ccc1/C=C/S(=O)(=O)NC1CCCC1 | / | 0 | / | / | -3 | /
c1ccc(SSc2ccccn2)nc1 | 11* | / | / | -4 | / | 7.5*
Cc1[nH]nc2c1C(c1c[nH]c3ccccc13)C(C#N)=C(N)O2 (stereo not given) | -2 | 8 | 1 | -2 | 3 | /
Cc1ccc(C(=O)Nc2nccc(C)n2)cc1 | 8.7* | 3 | -1 | 2 | 5 | -1
CSc1oc(-c2ccccc2)nc1S(=O)(=O)c1ccc(C)cc1 | 8.0* | 7 | 3 | 2 | 7 | -1
SMILES | MsrA act | GC-A act | MsrA inh | HTR2A ag | GC-B act | MsrA activ conf
N#C/C(=C\c1ccco1)C(=O)Nc1ccc(S(N)(=O)=O)cc1 | -13 | -2 | 4 | 5 | -4 | /
Cc1nnc(N/N=C/c2ccco2)n1N | 16* | 4 | 1 | 0 | 3 | -2
CC(=O)c1nccs1 | 16* | / | / | 2 | / | -2
CCC(=O)N1CCc2cc(Br)cc(S(=O)(=O)CCC(=O)NCc3ccco3)c21 | 14* | / | / | 0 | / | 0
COc1cc(SC)ccc1C(=O)OCC(=O)NC(=O)NC(C)C | 7.9* | 4 | 0 | 4 | 1 | -3
N#Cc1cccc(C(=O)N2CCC(Oc3cccnc3)CC2)c1 | / | 2 | / | / | 4 | /
CCC(=O)N1Cc2cc(C(=O)NCC(F)(F)F)nc(-c3cccc(-c4cncnc4)c3)c2[C@@H]1CCO | 8.2* | 0 | -2 | 0 | 7 | -5
N#C/C(=C\c1ccc(OCC(N)=O)cc1)C(=O)NC1CC1 | 13* | 2 | 3 | -1 | -8 | -1
COc1cc(OC)cc(C(=O)Nc2cccc3ccccc23)c1 | -4 | -1 | -1 | 6 | 3 | /
COC(=O)c1cc2c(c3c4cc(F)ccc4n(S(=O)(=O)c4ccccc4)c13)C(=O)N(Cc1ccc(N(C)C)cc1)C2 | / | 0 | 0 | / | 5 | /
CCNC1=C(Cl)C(=O)c2ccccc2C1=O | 12* | -3 | 0 | -4 | -5 | 4.0*
COC(=O)Cc1[nH]nc2c1C(c1c[nH]c3ccccc13)C(C#N)=C(N)O2 (stereo not given) | 12* | 10 | -1 | -4 | 14 | -1
CN(C)CCNC(=O)c1cccc(-c2cc(NC=O)c3ncc(-c4cccc(C(F)(F)F)c4)n3c2)c1 | -3 | 4 | 0 | -9 | 3 | /
O=C(NCc1ccccc1)C1(C(=O)C2CC2)CC(c2ccccc2C(F)(F)F)=NO1 (stereo not given) | / | 3 | / | / | 0 | /
CCc1noc(C)c1C(=O)N1CCN(S(=O)(=O)c2cccs2)CC1 | 10.0* | 0 | -1 | 5 | 1 | -1
C[C@@H]1[C@@H](c2ccccc2)c2cc3ccccc3nc2C(=O)C[C@@H]1C(=O)N1CCCC1 | / | -21 | / | / | -10 | /
C=CCN1C(=O)[C@H](CC(=O)NCCC(C)C)[C@@]2(C(=O)OCC)CCCC=C12 | / | 4 | / | / | 13 | /
Cc1ccc(NC2=C(Cl)C(=O)c3ccccc3C2=O)cc1 | -2 | 6 | 2 | -1 | -1 | /
CCOc1ccc(C=NNC(=O)c2cc(-c3ccc(Cl)cc3)n[nH]2)cc1 | / | 2 | / | / | -9 | /
COC(=O)C1=C(C)N(Cc2ccccc2C(F)(F)F)C(=NCc2ccccc2)NC1c1ccc(F)cc1 (stereo not given) | / | -20 | 0 | / | -15 | /
S=c1nc(-c2ccccc2Cl)[nH][nH]1 | 8.1* | -1 | 0 | 2 | 3 | 1
CCOc1ccccc1CNC(=O)c1cc2oc3ccccc3c2n1CC | 8.1* | 1 | 0 | -5 | -5 | -4
Cc1nnc(N/N=C/c2ccccc2C(F)(F)F)n1N | 5 | -1 | -1 | -2 | -3 | /
COC(=O)[C@]12C[C@H](CC(=O)N3CCSCC3)C(=O)N(CCC3=CCCCC3)C1=C[C@H](C(C)C)O[C@@H]2C1CC1 | / | 0 | / | / | 4 | /
Cc1ccc(C(N)=O)cc1S(=O)(=O)Nc1cccc(C)c1C | 16* | -5 | -1 | 1 | 2 | -4
O=C1C(Cl)=C(NCc2ccco2)C(=O)c2ccccc21 | 14* | -6 | 1 | -3 | -6 | 11*
